Data published in the supplement of paper PMC10849652.
Of roughly 8,800 targets only a part is listed; those with a hit were picked by preference. About 0.5% of all pairs of compound and target were hits.

Experiments:
Assay in all cases: log2 fold change, soluble protein after heating vs DMSO (PISA); higher = thermal stabilisation; K562 lysate, 10 uM; active = over 0.2 and 3.5 SD of the protein, either way, in both replicates (recomputed)
[1] = compound: CCn1cc(-c2ccnc3[nH]c(-c4cccc(CN(C)C)c4)cc23)c(-c2ccc(NC(=O)N(C)C)cc2)n1
Method in brief: (§1)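 K562 pellets were dounce-homogenised in PBS pH 7.4 with 1 mM MgCl2, and the crude extract at 1 mg/mL protein was treated with 10 μM compound for 30 min. Aliquots were heated for 3 min across 48°C-58°C, pooled, and brought to 0.5% NP-40 at 4°C; soluble protein was the supernatant after 21,000xg for 90 min. Soluble protein was quantified by TMTpro 16plex LC-MS/MS with channel sums equalised, and reported as log2 fold change in thermal stability against DMSO controls, with values from duplicates.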

[2] = compound: CN1CCC(CNc2ccc3ncc(-c4cccc(OC(F)(F)F)c4)n3n2)CC1
Method in brief: as §1

ibrutinib = compound: C=CC(=O)N1CCC[C@@H](n2nc(-c3ccc(Oc4ccccc4)cc3)c3c(N)ncnc32)C1 [ibrutinib]
Method in brief: as §1

[3] = compound: CC(=O)c1cnc2ccc(-c3cc(Cl)c(O)c(Cl)c3)nc2c1N[C@H]1CC[C@H](CN(C)C)CC1
Method in brief: as §1

[4] = compound: CC(C)C1=C2N=C(C=C(N2N=C1)NCC3=CC=CC=C3)NCCCCCCN
Method in brief: as §1

[5] = compound: CC1=C(C(CC(=O)N1)C2=CC=C(C=C2)C(F)(F)F)C(=O)NC3=C(C=C4C(=C3)C=NN4)F
Method in brief: as §1

[6] = compound: CC1=C(C2=C(C=C1)C(=O)C3=CC=CC=C3N2CCCN)C
Method in brief: as §1

[7] = compound: CC1=C(C=C(C=C1)NC(=O)C2=CC(=CC=C2)C(C)(C)C#N)NC3=CC4=C(C=C3)N=CN(C4=O)C
Method in brief: as §1

[8] = compound: CC1=CC=C(C=C1)SC2=C3C=C(SC3=CN=C2)C(=O)N
Method in brief: as §1

vemurafenib = compound: CCCS(=O)(=O)Nc1ccc(F)c(C(=O)c2c[nH]c3ncc(-c4ccc(Cl)cc4)cc23)c1F [vemurafenib]
Method in brief: as §1

[9] = compound: CCCS(=O)(=O)Nc1ccc(F)c(C(=O)c2c[nH]c3ncc(Cl)cc23)c1F
Method in brief: as §1

barasertib = compound: CCN(CCCOc1ccc2c(Nc3cc(CC(=O)Nc4cccc(F)c4)[nH]n3)ncnc2c1)CCOP(=O)(O)O [barasertib]
Method in brief: as §1

[10] = compound: CC[C@@H]1C(=O)N(C)c2cnc(Nc3ccc(C(=O)NC4CCN(C)CC4)cc3OC)nc2N1C1CCCC1
Method in brief: as §1

volasertib = compound: CC[C@@H]1C(=O)N(C)c2cnc(Nc3ccc(C(=O)N[C@H]4CC[C@H](N5CCN(CC6CC6)CC5)CC4)cc3OC)nc2N1C(C)C [volasertib]
Method in brief: as §1

saracatinib = compound: CN1CCN(CCOc2cc(OC3CCOCC3)c3c(Nc4c(Cl)ccc5c4OCO5)ncnc3c2)CC1 [saracatinib]
Method in brief: as §1

sotrastaurin = compound: CN1CCN(c2nc(C3=C(c4c[nH]c5ccccc45)C(=O)NC3=O)c3ccccc3n2)CC1 [sotrastaurin]
Method in brief: as §1

ralimetinib = compound: CC(C)(C)Cn1c(N)nc2ccc(-c3[nH]c(C(C)(C)C)nc3-c3ccc(F)cc3)nc21 [ralimetinib]
Method in brief: as §1

[11] = compound: CC(C)(O)CC(=O)NCCn1ccc2ncnc(Nc3ccc(Oc4cccc(C(F)(F)F)c4)c(Cl)c3)c21
Method in brief: as §1

[12] = compound: CC1=C(C=C(C=C1)NC(=O)C2=CC(=CC=C2)N(C)C)NC(=O)C3=CC=C(C=C3)O
Method in brief: as §1

[13] = compound: CCn1c(C(=O)N(C2CC2)C2CC2)cc2c3c(ncn3C)c(Nc3cc(C)n(C)n3)nc21
Method in brief: as §1

Measured: log2 fold change

KIF2A isoform 2 (UniProt O00139)
inactive: [1] 0.129 | [2] 0.316

MARCHF6 (UniProt O60337)
Sequence of UniProt O60337 (O60337 whole entry, looked up): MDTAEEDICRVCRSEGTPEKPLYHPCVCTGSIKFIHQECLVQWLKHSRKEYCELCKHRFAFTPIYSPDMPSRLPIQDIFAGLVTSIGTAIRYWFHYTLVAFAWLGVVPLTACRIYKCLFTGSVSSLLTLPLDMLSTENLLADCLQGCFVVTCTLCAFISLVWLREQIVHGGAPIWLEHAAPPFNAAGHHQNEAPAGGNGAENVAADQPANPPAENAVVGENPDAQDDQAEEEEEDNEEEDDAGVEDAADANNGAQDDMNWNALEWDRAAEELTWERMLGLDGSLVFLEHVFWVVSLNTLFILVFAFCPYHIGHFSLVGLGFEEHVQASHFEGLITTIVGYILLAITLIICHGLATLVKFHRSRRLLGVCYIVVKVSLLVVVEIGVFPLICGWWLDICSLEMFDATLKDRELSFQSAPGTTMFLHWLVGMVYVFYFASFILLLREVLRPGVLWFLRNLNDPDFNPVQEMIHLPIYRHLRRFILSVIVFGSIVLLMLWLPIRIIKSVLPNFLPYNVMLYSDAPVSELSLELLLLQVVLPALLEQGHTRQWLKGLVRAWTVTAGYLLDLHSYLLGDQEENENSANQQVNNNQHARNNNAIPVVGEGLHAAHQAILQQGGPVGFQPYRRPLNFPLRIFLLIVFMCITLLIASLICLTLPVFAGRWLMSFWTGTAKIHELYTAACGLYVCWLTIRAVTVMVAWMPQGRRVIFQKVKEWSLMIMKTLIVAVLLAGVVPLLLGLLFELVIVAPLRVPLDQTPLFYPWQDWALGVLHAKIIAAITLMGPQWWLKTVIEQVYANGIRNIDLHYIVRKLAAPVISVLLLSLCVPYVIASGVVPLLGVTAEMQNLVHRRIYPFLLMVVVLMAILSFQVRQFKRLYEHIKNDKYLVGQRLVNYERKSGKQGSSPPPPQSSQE
active: ibrutinib -0.395
inactive: [3] -0.021 | [4] -0.012 | [5] 0.014 | [6] 0.101 | [7] 0.004 | [8] 0.032 | vemurafenib 0.043 | [9] 0.052 | barasertib 0.233 | [10] 0.038 | volasertib 0.078 | [1] -0.023 | [2] 0.013 | saracatinib -0.13 | sotrastaurin 0.034

MAPK7 (UniProt Q13164)
Sequence of UniProt Q13164 (Q13164 whole entry, looked up): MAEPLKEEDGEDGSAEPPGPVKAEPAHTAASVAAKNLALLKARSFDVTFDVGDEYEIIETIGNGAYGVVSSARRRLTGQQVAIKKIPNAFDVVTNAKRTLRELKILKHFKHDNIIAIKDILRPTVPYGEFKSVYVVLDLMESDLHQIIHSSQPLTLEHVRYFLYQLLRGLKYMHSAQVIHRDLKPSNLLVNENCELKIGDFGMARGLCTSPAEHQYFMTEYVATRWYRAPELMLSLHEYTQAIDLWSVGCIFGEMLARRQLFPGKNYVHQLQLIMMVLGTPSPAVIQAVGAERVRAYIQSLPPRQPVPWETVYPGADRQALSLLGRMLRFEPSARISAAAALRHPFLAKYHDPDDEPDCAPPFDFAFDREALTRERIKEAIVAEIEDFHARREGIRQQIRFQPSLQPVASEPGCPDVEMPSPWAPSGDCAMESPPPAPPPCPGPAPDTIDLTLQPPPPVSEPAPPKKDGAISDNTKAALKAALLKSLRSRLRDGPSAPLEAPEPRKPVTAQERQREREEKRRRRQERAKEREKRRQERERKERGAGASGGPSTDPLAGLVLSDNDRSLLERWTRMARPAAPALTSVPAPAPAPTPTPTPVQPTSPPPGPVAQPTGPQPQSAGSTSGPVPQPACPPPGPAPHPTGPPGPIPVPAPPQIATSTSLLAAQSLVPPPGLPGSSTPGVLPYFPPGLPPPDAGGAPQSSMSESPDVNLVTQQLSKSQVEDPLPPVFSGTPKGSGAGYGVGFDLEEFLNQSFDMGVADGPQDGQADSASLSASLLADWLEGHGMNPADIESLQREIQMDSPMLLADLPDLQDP
active: [3] 0.388
inactive: [4] 0.025 | [7] -0.034 | [8] -0.013 | [9] 0.024 | [10] 0.072 | volasertib -0.056 | [1] -0.084 | [2] -0.101 | sotrastaurin -0.031

KIFC3 isoform 6 (UniProt Q9BVG8)
Sequence of UniProt Q9BVG8 (Q9BVG8 whole entry, looked up): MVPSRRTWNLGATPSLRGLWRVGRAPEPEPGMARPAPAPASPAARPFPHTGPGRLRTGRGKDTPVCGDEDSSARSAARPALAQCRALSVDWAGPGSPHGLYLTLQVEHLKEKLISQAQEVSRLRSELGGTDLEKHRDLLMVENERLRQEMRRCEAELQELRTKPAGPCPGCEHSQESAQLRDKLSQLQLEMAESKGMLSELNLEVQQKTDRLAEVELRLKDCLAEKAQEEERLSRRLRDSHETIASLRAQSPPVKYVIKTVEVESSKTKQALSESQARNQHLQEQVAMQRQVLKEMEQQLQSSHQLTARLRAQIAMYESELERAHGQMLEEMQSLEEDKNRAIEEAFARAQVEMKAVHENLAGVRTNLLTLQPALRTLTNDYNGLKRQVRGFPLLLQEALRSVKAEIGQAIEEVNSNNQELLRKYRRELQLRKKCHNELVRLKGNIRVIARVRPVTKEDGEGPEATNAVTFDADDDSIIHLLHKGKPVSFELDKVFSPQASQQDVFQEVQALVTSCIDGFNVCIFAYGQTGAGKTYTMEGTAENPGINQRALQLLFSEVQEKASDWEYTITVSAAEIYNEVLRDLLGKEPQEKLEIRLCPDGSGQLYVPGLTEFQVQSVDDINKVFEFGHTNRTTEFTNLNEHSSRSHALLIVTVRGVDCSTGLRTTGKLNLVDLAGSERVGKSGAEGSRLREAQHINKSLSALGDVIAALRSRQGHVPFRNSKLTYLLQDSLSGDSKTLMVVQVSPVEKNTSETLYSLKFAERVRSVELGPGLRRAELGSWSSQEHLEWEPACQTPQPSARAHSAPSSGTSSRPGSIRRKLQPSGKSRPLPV
inactive: ibrutinib 0 | [4] 0.097 | [6] -0.231 | [7] 0.193 | vemurafenib 0.052 | barasertib 0.025 | [10] 0.409 | [1] 0.284 | [2] 0.256 | saracatinib 0.005 | sotrastaurin 0.028

LYN isoform 2 (UniProt P07948)
Sequence of UniProt P07948 (P07948 whole entry, looked up): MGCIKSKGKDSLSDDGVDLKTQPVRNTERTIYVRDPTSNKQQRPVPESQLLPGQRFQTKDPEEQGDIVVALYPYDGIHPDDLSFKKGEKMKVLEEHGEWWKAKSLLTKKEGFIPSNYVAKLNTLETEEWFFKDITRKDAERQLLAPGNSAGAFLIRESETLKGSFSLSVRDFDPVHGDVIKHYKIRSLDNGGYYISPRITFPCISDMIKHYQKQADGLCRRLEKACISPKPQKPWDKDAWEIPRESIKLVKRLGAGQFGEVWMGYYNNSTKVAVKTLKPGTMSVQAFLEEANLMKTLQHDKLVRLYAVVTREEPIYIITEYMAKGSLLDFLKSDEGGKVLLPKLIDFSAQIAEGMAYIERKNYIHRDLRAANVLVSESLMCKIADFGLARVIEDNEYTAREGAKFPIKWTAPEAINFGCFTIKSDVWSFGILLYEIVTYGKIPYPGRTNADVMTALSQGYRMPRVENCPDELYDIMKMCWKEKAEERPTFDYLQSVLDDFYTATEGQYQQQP
inactive: ralimetinib -0.104 | [11] 0.106 | [4] -0.061 | [5] -0.432 | [6] -0.226 | [7] 0.333 | [12] -0.008 | [10] -0.077 | [13] -0.075 | [1] -0.031 | [2] 0.024 | saracatinib 0.353 | sotrastaurin 0.074

MAPKAP1 (UniProt Q9BPZ7)
Sequence of UniProt Q9BPZ7 (Q9BPZ7 whole entry, looked up): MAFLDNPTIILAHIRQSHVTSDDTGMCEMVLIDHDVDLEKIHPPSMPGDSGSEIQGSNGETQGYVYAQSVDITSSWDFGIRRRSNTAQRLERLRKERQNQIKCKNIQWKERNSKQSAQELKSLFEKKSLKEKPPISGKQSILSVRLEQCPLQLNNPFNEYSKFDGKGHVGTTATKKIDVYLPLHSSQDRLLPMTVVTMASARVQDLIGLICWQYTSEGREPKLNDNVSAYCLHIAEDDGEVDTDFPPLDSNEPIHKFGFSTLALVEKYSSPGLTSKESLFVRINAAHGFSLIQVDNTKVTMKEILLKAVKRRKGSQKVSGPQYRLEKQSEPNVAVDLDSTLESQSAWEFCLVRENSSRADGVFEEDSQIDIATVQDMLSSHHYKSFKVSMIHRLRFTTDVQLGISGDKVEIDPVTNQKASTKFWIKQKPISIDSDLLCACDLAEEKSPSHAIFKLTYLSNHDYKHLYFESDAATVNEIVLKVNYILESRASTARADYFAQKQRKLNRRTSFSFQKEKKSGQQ
inactive: ralimetinib -0.019 | [11] 0 | [4] -0.031 | [5] -0.103 | [6] 0.061 | [7] 0.007 | [12] -0.034 | [10] 0.031 | [13] 0.005 | saracatinib 0.057 | sotrastaurin -0.045

KIF21A (UniProt H0YI78)
inactive: ibrutinib -0.187 | [3] -0.073 | [4] -0.006 | [5] 0.107 | [6] 0.017 | [8] 0.031 | [9] 0.017 | barasertib -0.198 | volasertib -0.008 | saracatinib -0.151

KRAS (UniProt P01116)
Sequence of UniProt P01116 (P01116 whole entry, looked up): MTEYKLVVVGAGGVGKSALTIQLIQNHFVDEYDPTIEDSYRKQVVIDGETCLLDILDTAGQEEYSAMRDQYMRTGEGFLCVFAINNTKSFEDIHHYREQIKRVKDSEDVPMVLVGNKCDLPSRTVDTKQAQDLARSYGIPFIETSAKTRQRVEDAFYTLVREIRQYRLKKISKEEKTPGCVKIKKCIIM
inactive: [3] 0.006 | ralimetinib -0.023 | [11] 0.063 | [4] -0.008 | [5] -0.037 | [6] 0.018 | [7] -0.048 | [12] 0.07 | [8] -0.058 | vemurafenib 0.061 | [9] 0.019 | [10] 0.019 | volasertib 0.063 | [13] -0.053 | [2] 0.06 | saracatinib 0.066 | sotrastaurin 0.012
active: [1] -0.278

MAP3K4 isoform 2 (UniProt Q9Y6R4)
inactive: [7] -0.005 | sotrastaurin -0.004

KLC1 isoform 10 (UniProt Q07866)
Sequence of UniProt Q07866 (Q07866 whole entry, looked up): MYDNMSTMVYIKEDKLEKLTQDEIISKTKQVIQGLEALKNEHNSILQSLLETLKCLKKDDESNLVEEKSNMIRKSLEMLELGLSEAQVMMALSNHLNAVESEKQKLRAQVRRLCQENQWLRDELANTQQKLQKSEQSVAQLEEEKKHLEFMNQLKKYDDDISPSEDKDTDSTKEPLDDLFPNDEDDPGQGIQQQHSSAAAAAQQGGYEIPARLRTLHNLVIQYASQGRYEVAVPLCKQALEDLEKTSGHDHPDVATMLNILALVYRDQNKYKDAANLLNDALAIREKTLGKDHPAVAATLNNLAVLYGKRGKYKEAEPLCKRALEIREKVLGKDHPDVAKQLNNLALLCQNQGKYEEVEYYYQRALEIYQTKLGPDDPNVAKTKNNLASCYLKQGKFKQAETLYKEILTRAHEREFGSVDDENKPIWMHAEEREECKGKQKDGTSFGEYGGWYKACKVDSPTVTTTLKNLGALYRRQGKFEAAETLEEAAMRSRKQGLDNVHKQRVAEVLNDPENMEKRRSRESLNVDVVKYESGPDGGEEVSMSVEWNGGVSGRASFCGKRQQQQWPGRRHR
inactive: ibrutinib 0.235 | [4] -0.129 | barasertib 0.238 | [10] 0.152

MARF1 (UniProt Q9Y4F3)
inactive: ibrutinib 0.027 | ralimetinib 0.034 | [11] -0.042 | [4] -0.045 | [5] -0.021 | [6] 0.037 | [7] 0.004 | [12] 0.01 | vemurafenib -0.093 | barasertib 0.051 | [10] -0.059 | [13] 0.007 | [1] -0.027 | [2] -0.059 | saracatinib 0.027 | sotrastaurin 0
